Compound activity deposited in PubChem BioAssay by Paczesny and Yang Labs, IUPUI and University of Michigan.
ST2 IL33 inh: inhibitors of human ST2 (IL1RL1) binding to IL-33 | AID 1259354 | AlphaLISA ST2-Fc/biotin-IL-33 interaction, 1 h | 78,000 tested, 2.3% active | Q01638 | inhibition, % for hits at 17 µM; in the data active = inhibition above about 30%
Target sequence (Q01638 whole entry, looked up): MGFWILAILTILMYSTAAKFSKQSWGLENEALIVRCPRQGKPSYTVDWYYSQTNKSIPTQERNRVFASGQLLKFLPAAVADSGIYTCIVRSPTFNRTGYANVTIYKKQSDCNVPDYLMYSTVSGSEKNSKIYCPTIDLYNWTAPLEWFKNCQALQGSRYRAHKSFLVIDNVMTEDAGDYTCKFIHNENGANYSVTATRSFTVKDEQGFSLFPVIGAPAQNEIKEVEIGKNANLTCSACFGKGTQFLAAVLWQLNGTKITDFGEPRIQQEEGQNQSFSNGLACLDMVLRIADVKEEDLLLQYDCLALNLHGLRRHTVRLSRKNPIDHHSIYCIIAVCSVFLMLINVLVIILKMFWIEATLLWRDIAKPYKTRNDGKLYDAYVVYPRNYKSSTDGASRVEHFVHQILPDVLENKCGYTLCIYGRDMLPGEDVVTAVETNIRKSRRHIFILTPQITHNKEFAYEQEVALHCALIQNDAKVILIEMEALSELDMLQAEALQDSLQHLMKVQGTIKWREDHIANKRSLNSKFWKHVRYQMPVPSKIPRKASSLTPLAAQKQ
* hit, by the source's call. Many of the other results were omitted from the sample, so hits are more common in it than they were.

`C=CCn1c(-c2nonc2NC(=O)c2ccccc2Cl)nc2ccccc21` gave ST2 IL33 inh inactive.
For O=C(COc1ccccc1)N[C@H]1C[C@@H]2CC[C@H]1C2 the results were ST2 IL33 inh inactive.
`CCN1C(=O)c2ccc(C(=O)Nc3ccc(Br)cc3C)cc2C1=O` gave ST2 IL33 inh inactive.
CC(C)(C)c1ccc(S(=O)(=O)N=C2C=CC(=O)c3ccccc32)cc1 was read as ST2 IL33 inh 44%*.
`Oc1ccccc1C=Nc1ccccc1-c1nnc2n1CCCCC2` gave ST2 IL33 inh inactive.
For CC(C)c1[nH]nc2c1C(c1cccc(Cl)c1Cl)C(C#N)=C(N)O2 (configuration not stated) the results were ST2 IL33 inh inactive.
`Cc1ccc(Cl)cc1NS(=O)(=O)c1cccc2nonc12` gave ST2 IL33 inh inactive.
O=C(Nc1ccc(Nc2ccccc2)cc1)c1ccc(Cl)cc1[N+](=O)[O-] was read as ST2 IL33 inh 43%*.
CO[C@H]1COC[C@@H]1NC(=O)c1coc(COc2ccc3sc(C)nc3c2)n1 was read as ST2 IL33 inh inactive.
CC(C)(C)c1ccc(-c2nnc(NC(=O)c3ccc4c(c3)OCO4)s2)cc1 was read as ST2 IL33 inh inactive.
Screening COc1ccc(/C=C2/C(=O)N(c3ccc(Cl)c(Cl)c3)N=C2C)cc1[N+](=O)[O-] returned ST2 IL33 inh inactive.
CN1[C@H](C(=O)O)C[C@H](C(=O)NC2CCOCC2)[C@@H]1c1cccc(Cl)c1 was read as ST2 IL33 inh inactive.
For CCC(=O)N1CCc2cc(Br)cc(S(=O)(=O)Nc3cc(OC)ccc3OC)c21 the results were ST2 IL33 inh inactive.
CN1CCC2(CC1)CN(C(=O)c1ccc3[nH]ccc3c1)CCN2C was read as ST2 IL33 inh inactive.
`COc1cccc2ccc(C3C(=O)c4ccccc4C3=O)nc12` gave ST2 IL33 inh inactive.
Screening O=S(=O)(Nc1ccccc1)c1ccc(Cl)s1 returned ST2 IL33 inh inactive.
For COc1ccc(NC(=O)CC2CCCCC2)c([N+](=O)[O-])c1 the results were ST2 IL33 inh 40%*.
For O=C(CN1CCN(Cc2ccccc2F)S1(=O)=O)Nc1ccccc1 the results were ST2 IL33 inh inactive.
Screening O=C(Cn1c(=O)oc2ccccc21)Nc1ccc(Cl)cc1Cl returned ST2 IL33 inh 46%*.
`Cn1c(=O)cc(SCC(=O)NCc2ccc3c(c2)OCO3)c2ccccc21` gave ST2 IL33 inh inactive.
`Cc1nnc(Nc2ccc(S(=O)(=O)Nc3nccs3)cc2)c2ccccc12` gave ST2 IL33 inh inactive.
CC(NC(=O)c1cn(Cc2ccc(Cl)cc2)nn1)c1nc(-c2ccccc2)no1 (configuration not stated) was read as ST2 IL33 inh inactive.
Screening CCOc1ccc(/C=C2\N=C(c3ccc(Br)cc3)OC2=O)cc1 returned ST2 IL33 inh inactive.
Cc1ccn2c(Nc3ccccc3)c(-c3ccc(C)o3)nc2c1 was read as ST2 IL33 inh inactive.
COc1ccc(C(=O)Nc2ccc([N+](=O)[O-])cc2)cc1 was read as ST2 IL33 inh inactive.
COc1ccc(Cc2nnc(Nc3ccc(F)cc3)[nH]c2=O)cc1 was read as ST2 IL33 inh inactive.
For O=C1N/C(=C\c2ccc(Cl)cc2)C(=O)N1Cc1ccc(Cl)cc1 the results were ST2 IL33 inh inactive.
CC(NS(=O)(=O)c1ccccc1)C12CCC3CCC(CC(C3)C1)C2 (configuration not stated) was read as ST2 IL33 inh inactive.
O=[N+]([O-])c1ccc(-c2nc3ccccc3o2)cc1 was read as ST2 IL33 inh inactive.
`O=C(Nc1cc(Cl)ccc1O)c1noc2c1CCc1ccccc1-2` gave ST2 IL33 inh inactive.
For Cc1ccc(-c2noc(CCC(=O)N3CCC(N4CCCCC4)CC3)n2)cc1 the results were ST2 IL33 inh inactive.
`FC(F)(F)c1cc(-c2ccccc2)nc(NCc2ccco2)n1` gave ST2 IL33 inh inactive.
Screening COc1cccc(NC(=O)CSc2nnc(Cc3ccccc3)n2C)c1 returned ST2 IL33 inh 40%*.
Screening COc1ccc2nc(N=C(N)NC(=O)Nc3ccccc3)nc(C)c2c1 returned ST2 IL33 inh inactive.
`CCN(c1ccccc1)S(=O)(=O)c1ccc(NC(C)=O)cc1` gave ST2 IL33 inh inactive.
Cc1[nH]c2ccccc2c1SCCNC(=O)C(C)Oc1ccccc1 (configuration not stated) was read as ST2 IL33 inh inactive.
Screening Nc1ccc(-c2nc3ccccc3[nH]2)cc1 returned ST2 IL33 inh inactive.
Screening O=c1oc2ccc(Br)cc2cc1-c1nc(-c2cccs2)cs1 returned ST2 IL33 inh 30%*.
`Fc1ccccc1N1CCN(Cc2ccco2)CC1` gave ST2 IL33 inh inactive.
Cc1nc(N2CCc3ccccc3C2)c2c3c(sc2n1)CCCC3 was read as ST2 IL33 inh inactive.
For Cc1cc(NC(=O)CSc2nc3c(sc4ccccc43)c(=O)n2Cc2ccccc2)n[nH]1 the results were ST2 IL33 inh inactive.
For COC(=O)c1cc(O)c(OCc2ccccc2)c(O)c1 the results were ST2 IL33 inh inactive.
For CN=C1S/C(=C\c2cn(CC(=O)O)c3ccccc23)C(=O)N1C the results were ST2 IL33 inh inactive.
`CCOc1ccc(C(=O)Nc2cc(-c3nc4ncccc4o3)ccc2C)cc1` gave ST2 IL33 inh inactive.
`CCOC(=O)c1cn(C(C)c2cnn(C)c2)cc(Oc2ccccc2)c1=O` (configuration not stated) gave ST2 IL33 inh inactive.
For CN1C[C@@H](NS(=O)(=O)c2ccc(C#N)cc2)C[C@H]1c1nc(-c2ccccc2)no1 the results were ST2 IL33 inh 51%*.
Nc1nnc(/C=C/c2cccc([N+](=O)[O-])c2)s1 was read as ST2 IL33 inh inactive.
`COc1cccc(CN2CCCC3(CCN(Cc4cccn4-c4ccccn4)C3)C2)c1OC` (configuration not stated) gave ST2 IL33 inh inactive.
For N[C@H](CCC(=O)NCS(=O)(=O)O)C(=O)O the results were ST2 IL33 inh 85%*.
CC(=O)NC(=O)c1cc2cc(Br)ccc2oc1=Nc1ccc(C#N)cc1 was read as ST2 IL33 inh 32%*.
`Nc1c(C(=O)Nc2ccc(Br)cc2)nnn1Cc1ccc(Cl)cc1` gave ST2 IL33 inh inactive.
Screening COc1ccc(-c2nc(-c3cccc([N+](=O)[O-])c3)no2)cc1OC returned ST2 IL33 inh inactive.
Oc1c(Br)cc(C=Nc2ccc(N3CCOCC3)cc2)c(O)c1Br was read as ST2 IL33 inh 52%*.
CC1=NCCN1S(=O)(=O)c1cc(Cl)c(Cl)cc1Cl was read as ST2 IL33 inh inactive.
`O=C(CSc1c2c(nc3cc(Cl)ccc13)CCCC2)NCc1cccnc1` gave ST2 IL33 inh inactive.
